Compound activity: PubChem BioAssay, several laboratories
Mdm2 MdmX PPI – inhibitors of human Mdm2-MdmX association, primary screen, cell-based, luminescence, split luciferase, SaOS-2, uHTS; Protein Mdm4 (Homo sapiens) + E3 ubiquitin-protein ligase Mdm2 (Homo sapiens), …; SaOS-2 split-luciferase Mdm2/MdmX complementation; inhibition, % at 8 µM; 330,000 compounds, 3% hits; AID 485346, 2010;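 active = inhibition of at least 50% at 8 µM in the primary screen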
Target sequence (O15151 whole entry, looked up): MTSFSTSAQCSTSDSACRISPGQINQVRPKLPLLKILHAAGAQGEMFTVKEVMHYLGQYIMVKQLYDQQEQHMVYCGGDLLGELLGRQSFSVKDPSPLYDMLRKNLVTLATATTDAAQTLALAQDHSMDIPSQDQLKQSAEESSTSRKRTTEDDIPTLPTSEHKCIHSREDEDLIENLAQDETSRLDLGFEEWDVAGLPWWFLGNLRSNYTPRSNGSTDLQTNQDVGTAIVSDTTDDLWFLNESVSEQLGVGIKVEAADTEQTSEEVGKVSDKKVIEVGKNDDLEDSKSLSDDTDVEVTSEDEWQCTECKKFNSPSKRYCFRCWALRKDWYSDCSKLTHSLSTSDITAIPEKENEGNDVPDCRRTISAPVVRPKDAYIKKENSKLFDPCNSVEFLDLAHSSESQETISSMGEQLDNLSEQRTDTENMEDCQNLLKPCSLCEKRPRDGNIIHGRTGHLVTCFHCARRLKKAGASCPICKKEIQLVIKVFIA
Target sequence (Q00987 whole entry, looked up): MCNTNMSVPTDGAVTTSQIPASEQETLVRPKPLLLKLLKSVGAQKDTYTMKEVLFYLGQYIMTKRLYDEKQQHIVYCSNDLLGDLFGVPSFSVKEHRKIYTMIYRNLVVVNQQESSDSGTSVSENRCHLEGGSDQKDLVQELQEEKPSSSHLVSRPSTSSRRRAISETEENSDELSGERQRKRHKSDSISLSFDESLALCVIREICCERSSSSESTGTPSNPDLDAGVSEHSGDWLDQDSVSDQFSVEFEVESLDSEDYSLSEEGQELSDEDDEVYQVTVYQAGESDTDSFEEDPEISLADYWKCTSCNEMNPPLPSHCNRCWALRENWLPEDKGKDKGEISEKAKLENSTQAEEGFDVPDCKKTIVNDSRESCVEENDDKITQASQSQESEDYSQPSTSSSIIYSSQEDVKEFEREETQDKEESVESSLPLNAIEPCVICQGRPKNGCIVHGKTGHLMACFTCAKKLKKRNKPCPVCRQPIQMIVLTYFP
Beta cell apopt – inhibitors of cytokine-induced beta cell apoptosis, primary screen, luminescence. INS-1E cytokine-induced death, ATP luminescence, 48 h; percent of positive-control rescue, neutral wells zero. protection from apoptosis, % (no concentration beside the values). 300,000 compounds, 0.8% hits. AID 435005, 2010;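 active = Every replicate reaches about 75%, or at least half do and their mean reaches it too, limit read from the data; inconclusive = At least half of replicates reach the limit but their mean does not; inactive = Under half of replicates reach the limit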;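 also: 0% = cytokine-treated negative control wells and 100% = positive control rescue; higher means more ATP so stronger rescue from cytokine killing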
SKKanGAS inh – S. pyogenes SKKanGAS growth inhibitors in kanamycin, primary screen, streptokinase expression inhibitor project, SKKanGAS strain, BacTiter-Glo luminescence | 6 h | inhibition, % at 7.5 µM | 300,000 compounds, 1.3% hits;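 active = mean replicate score, as percent of positive control median, at least 50; inconclusive = mean below 50 but one replicate at or above 50; inactive = mean and every replicate below 50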;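 also: strain carries kanamycin resistance gene driven by streptokinase promoter and grows in 40 µg/ml kanamycin; loss of luminescence reflects streptokinase promoter inhibition or plain growth inhibition; 0% = median of DMSO wells and 100% = positive control at its reference dose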
CSC inhib – cancer stem cell viability inhibitors, primary screen, luminescence. cancer stem cell-like cells viability. inhibition, % at 7.5 µM. 300,000 compounds, 1.1% hits. AID 2717, 2010; in the data active = inhibition above about 75%; inconclusive = no clear call, values can overlap the other calls; tested in HMLE shEcad cells
MPTP inh – mitochondrial permeability transition pore inhibitors, primary screen, biochemical, isolated mouse mitochondria, absorbance; Ca2+ swelling absorbance, 30 min; inhibition, % at 10 µM; 360,000 compounds, 1.4% hits;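 active = inhibition of 50% or more, scaled per plate between neutral and stimulator controls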;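 also: 0% = DMSO wells given calcium and 100% = 1 mM EGTA wells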
Calb FLC – C. albicans growth inhibition with fluconazole, primary screen, CaCi-2 strain, Alamar Blue fluorescence; C. albicans CaCi-2 (fluconazole-resistant clinical isolate) + fluconazole, 48 h; growth inhibition, % (no concentration beside the values); 300,000 compounds, 0.57% hits;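 active = growth inhibition above about 58% in most replicates, limit read from the data, passing the limit was not always enough; inconclusive = exactly half the replicates above a set limit; inactive = most replicates below a set limit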;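 also: all wells also contain fluconazole at 8 µg/ml as a sub-toxic cotreatment; 0% = median of DMSO wells and 100% = median of geldanamycin control wells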
The depositor's hits bear a star; ? = inconclusive; . = no result shown. Most compounds without a hit are left out; they make up all but 5.4% or so of the library.

SMILES	Mdm2 MdmX PPI	Beta cell apopt	SKKanGAS inh	CSC inhib	MPTP inh	Calb FLC
CCSc1n[nH]c2nc3c(c(=O)n12)C1(CCCC1)Cc1ccccc1-3	12	-4	65*	4	-3	-5
Cc1nc(NC(=O)c2c(-c3ccccc3)noc2C)sc1C(=O)N(C)C	-2	4	.	24	0	120*
Cc1cc2n(n1)C(c1c[nH]c3ccccc13)Nc1ccccc1-2 (configuration not stated)	20	2	63*	66	6	45
CCOC(=O)C(=Cc1cc(=O)c(OC)co1)C(=O)OCC	.	.	2	.	-2	94*
COc1ccc(C(=O)CN2CCN(c3ncccn3)CC2)cc1	19	-4	0	-6	0	-3
CC(C)CC(c1nnnn1Cc1ccco1)N1CCN(c2cccc(Cl)c2)CC1 (configuration not stated)	30	19	14	110*	1	-17
COc1ccc(CC(=O)Nc2ccc3nc(C)sc3c2)cc1OC	0	-5	-8	.	1	19
CCOC(=O)C1CCCN(C(=O)c2ccccc2NC(C)=O)C1 (configuration not stated)	22	0	-1	-9	0	-2
O=C(Nc1ccc(F)cc1)c1cnc(-c2ccccc2)nc1-c1ccccc1	-19	15	11	-2	27	6
O=C(Nc1nc(-c2cc(Cl)sc2Cl)cs1)c1cccs1	23	15	61*	112*	0	6
O=C(c1ccccc1F)N1CCN(c2cccc(C(F)(F)F)c2)CC1	16	0	-3	-5	2	-9
COc1ccc(CCC(=O)NC2CCCCC2)cc1	-1	0	-3	-11	1	-5
O=C(c1ccc(Cl)cc1)C(Cn1cncn1)C(Sc1ccccc1)c1ccccc1 (configuration not stated)	11	-16	25	25	-1	-6
O=C1/C(=C/c2cccnc2)CCC/C1=C\c1cccnc1	.	100*	.	103*	.	.
Cc1cc(OCC(=O)Nc2ccc(S(=O)(=O)NC3=NCCCCC3)cc2)c(C(C)C)cc1Cl	22	-2	23	85*	1	4
N#Cc1c(NC(=O)CCN2C(=O)c3ccccc3C2=O)oc(-c2ccccc2)c1-c1ccccc1	13	3	8	1	0	-1
C#CCOCCOCCOCCNc1nc(N2CCN(C(=O)CCCCCCCCCCNC(=O)Cn3cc(CCCCCN)nn3)CC2)nc(N2CCN(C(=O)CCCCCCCCCCNC(=O)[C@H]([C@@H](C)CC)n3cc(CCCCN=C(N)N)nn3)CC2)n1	10	86*	.	161*	-13	.
Cc1ccc(NC(=O)C(Nc2ccccc2)c2ccccc2)cc1 (configuration not stated)	21	2	8	24	1	-6
Cc1csc(SCC(=O)Nc2sc3c(c2C#N)CCC3)n1	-21	-1	29	.	3	14
CCOc1cc(/C=C2\SC(=N)N(c3nccs3)C2=O)ccc1OCCN1CCOCC1	39	32	80*	34	0	-2
COc1cccc(OC)c1OCCCNC1CCCC1	-8	-4	-14	13	-2	0
CC(C)c1onc(C(=O)Nc2cccc(O)c2)c1[N+](=O)[O-]	19	-1	9	.	-2	6
CCCCCCCC(=O)N/N=C/c1ccncc1	16	-1	-21	.	-1	8
O=C(Cc1ccccc1)Nn1c(O)c(/C=C2\C=Nc3ccccc32)sc1=S	.	-4	50*	35	9	-3
O=C(Nc1nnc(-c2ccc(Br)cc2)o1)c1cccc(N2C(=O)CCC2=O)c1	-9	.	88*	14	-3	7
SMILES	Mdm2 MdmX PPI	Beta cell apopt	SKKanGAS inh	CSC inhib	MPTP inh	Calb FLC
CC(C)C[C@H]1CN=C(N(C)C)N1CCc1cccc(F)c1	23	-8	.	-14	0	.
CCOC(=O)c1ccc(Nc2ccc(C(C)=O)cc2)cc1	.	.	.	.	1	.
COC1=C(Nc2ccccc2OC)C(=O)c2ccccc2C1=O	-1	83*	24	13	1	30
C=CCN(CC=C)Cc1c(O)ccc2c(=O)c(-c3ccccc3)coc12	7	3	-6	-9	0	94*
Cc1cccc(Cc2cnc(N3C(=N)SC(C)C3=O)s2)c1 (configuration not stated)	34	3	93*	56	2	94*
Cc1ccc(S(=O)(=O)Nc2ccc(-c3csc(-c4ccccc4)n3)cc2)cc1	45	4	40	112*	4	-9
CCCCN(C)S(=O)(=O)c1ccc(C(=O)Nc2nnc(-c3cccs3)o2)cc1	45	11	101*	111*	.	84*
Cc1nc(C)c(C(=O)O)c(-c2ccsc2)c1C(=O)O	0	1	3	2	2	-6
CC(=O)OCC1=C(C(=O)O)N2C(=O)[C@@H](NC(=O)Cc3cccs3)[C@H]2SC1	7	0	103*	-15	-2	.
Cc1cc([N+](=O)[O-])nn1CC(=O)N/N=C/c1ccc(O)cc1O	31	47	5	80*	3	-2
CC1(C)Oc2ccc3ccc(=O)oc3c2/C(=C/NNC(N)=S)C1=O	8	12	82*	4	0	.
O=C(/C=C\c1ccccc1)NCC(=O)N/N=C/c1ccc(O)cc1O	24	9	-2	104*	-1	-8
Cc1ccc(NNC(=O)c2c(C)noc2C)cc1Cl	14	3	-12	98*	2	-3
CC(=O)c1cccc(NC(=O)c2cc(-c3ccncc3)nc3ccccc23)c1	37	5	.	3	1	.
CSc1ncccc1C(=O)NCc1nnc2ccccn12	6	1	.	-13	2	.
COc1cccc(/C=N/NC(=O)CNC(=O)c2cccs2)c1O	14	86*	-2	26	1	0
COc1ccc2nc(NC(=O)c3ccoc3C)sc2c1	-78	43	66*	70	-1	8
CCC(NC(=O)c1cc(COc2cncc(Cl)c2)on1)c1ccc(C)cc1 (configuration not stated)	30	6	11	-7	0	0
COc1cc(/C=N/NC(=O)c2cccnc2)ccc1OC(=O)c1cc(OC)c(OC)c(OC)c1	21	109*	4	.	0	1
COc1ccc(CN(C(=O)c2cc3ccccc3oc2=O)C2CCCC2)cc1	-4	-8	15	-1	5	-5
CCC/C=C(\CCC)C(NS(=O)(=O)c1ccc(C(F)(F)F)cc1)c1ccccc1 (configuration not stated)	.	53	71*	102*	.	14
CN(CC(=O)Nc1cccc(F)c1)C(=O)CCc1nc2ccccc2c(=O)[nH]1	13	-7	-9	-10	-1	0
CC(C)Oc1ccc(C(=O)Nc2ccc(NC(=O)c3ccco3)c(Cl)c2)cc1	2	-3	5	18	-1	10
